Experimental data taken from PubChem BioAssay.
Measured potencies and affinities stand elsewhere. Records with an inconclusive call do not appear. Unmarked numbers belong to inactive results.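 Rule for the calls: active = signal-lowering compounds whose fitted half-maximal concentration is at or below twice the top tested dose in every run; inconclusive = runs disagree, flat 30 to 70% inhibition, or poor curve fit; inactive = the rest.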

Test: CMV-driven luciferase expression suppression in HEK293 – cell-based, luminescence, dry powder, counter-screen for Pax8 inhibitor project, dose response (AID 743020);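 note: HEK293 cells stably expressing the CMV luciferase reporter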
Settings: HEK293 CMV-luciferase reporter, SteadyGlo luminescence, 24 h; series mostly up to 35 µM; activity change, negative = inhibition: at the top concentration

SMILES	activity change, negative = inhibition
CO[C@@H]1CN(C)C(=O)c2cc(NC(=O)c3ccc(-c4ccccc4)cc3)ccc2OC[C@H](C)NC[C@H]1C	-3.6% [at 30 µM]
C[C@@H]1CN([C@H](C)CO)C(=O)c2cc(NC(=O)NC3CCCCC3)ccc2O[C@@H](C)CCCCO[C@H]1CN(C)Cc1ccc(C(F)(F)F)cc1	-2.26%
Cc1cc(NC(=O)CCCS(=O)(=O)c2nc(-c3cccs3)cc(C(F)(F)F)n2)no1	19.2%
COc1ccc(S(=O)(=O)Nc2ccc3c(c2)CC(=O)N([C@@H](C)CO)C[C@@H](C)[C@@H](CN(C)Cc2ccc(-c4ccccc4)cc2)O3)cc1	3.9%
COc1ccc(S(=O)(=O)Nc2ccc3c(c2)C(=O)N([C@H](C)CO)C[C@H](C)[C@H](CN(C)Cc2ccc(C(F)(F)F)cc2)OCCCC[C@H](C)O3)cc1	-1.6%
Cc1ccc2cccc(NS(=O)(=O)c3ccccc3)c2n1	-5.83%
Cc1ccc(S(=O)(=O)N(C)C[C@@H]2Oc3cc(C#Cc4ccncc4)ccc3S(=O)(=O)N([C@H](C)CO)C[C@@H]2C)cc1	6.19%
Cc1ccc(S(=O)(=O)Nc2ccc3c(c2)nc(CCN2CCCC2)n3C)cc1	-3.04%
C[C@@H]1CCCCO[C@H](CN(C)Cc2ccc(C(F)(F)F)cc2)[C@H](C)CN([C@@H](C)CO)C(=O)c2cc(NS(=O)(=O)c3ccc(F)cc3)ccc2O1	-7.76%
Cc1ccc(S(=O)(=O)Nc2ccc3c(c2)CC(=O)N([C@@H](C)CO)C[C@H](C)[C@@H](CN(C)C(=O)Nc2ccc(C(F)(F)F)cc2)O3)cc1	3.9%
O=C(NCCc1ccccc1)c1ccc2c(c1)OCCCO2	-21.7%
